Over roughly 11,000 sequences, “log2 fold change” has its median near 0.00022; the highest 2% begin near 0.34. Some of the results follow.

The test addresses GST-SBP-SLBP (stem-loop binding protein) (Homo sapiens, UniProt Q14493 1-270). The experiment in a line: targeted RNA Bind-n-Seq; RBNS binding buffer: 25 mM Tris pH 7.5, 150 mM KCl, 3 mM MgCl2, 0.1% Tween, 0.5 mg/mL BSA, 1 mM DTT; 27 nM protein, 750 pM RNA pool; temperature not stated; high values mean tight binding. The following applies: protein: recombinant; tags: N-terminal GST and SBP (pGEX6P1-SBP); structured_RNA. In short, it runs like this:
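The protein, carrying a GST-SBP tag, was produced in Rosetta(DE3) pLysS E. coli, purified on glutathione, and mixed at 27 nM with 750 pM of a designed RNA oligo pool made by T7 transcription in RBNS binding buffer. RNA that bound was reverse transcribed using a barcoded primer of 10 nucleotides, amplified by PCR and sequenced on a MiSeq with 200-cycle paired-end reads. FLASH joined the reads, HISAT2 aligned them, and they were collapsed by barcode before the binding signal was taken as the DEseq binary-logarithm fold change of read counts for each sequence.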
Regarding “GGUCACGUCUCAAUCAACUCAUCCUCCAGGGAAACCCCUGGCUAUCUCAACAGCUCGCAGUCAAG”, the binding signal is 0.3 ± 0.279 log2 fold change.

Turning to “GGUCACGUCUCAAUCAACUCUAUCUCCAGGGAAACCCCUGGCAAACUCAACAGCUCGCAGUCAAG”, the binding signal amounted to 0.323 ± 0.268 log2 fold change.

Take “GGUCACGUCUCAAUCAACUCAUCCUCCAGGGAAACCCCUGGCUAUUUCAACAGCUCGCAGUCAAG”: the binding signal is 0.363 ± 0.269 log2 fold change.

Take “GGUCACGUCUCAAUCAACUCUAUCUCCAGGGAAAGCCCUGGCUUACUCAACAGCUCGCAGUCAAG”: the binding signal came to 0.329 ± 0.278 log2 fold change.

Regarding “GGUCACGUCUCAAUCAACUCAAUCUCCAGGGAAAGCCCUGGCUAACUCAACAGCUCGCAGUCAAG”, the binding signal is 0.405 ± 0.277 log2 fold change.

Regarding “GGUCACGUCUCAAUCAACUCUAUCUCCAGGGAAAGCCCUGGUUAUCUCAACAGCUCGCAGUCAAG”, the binding signal worked out at 0.334 ± 0.307 log2 fold change.

Consider “GGUCACGUCUCAAUCAACUCUAUCUCCAGGGAAAACCCUGGCUAUUUCAACAGCUCGCAGUCAAG”, for which the binding signal turned out to be 0.433 ± 0.244 log2 fold change.

Take “GGUCACGUCUCAAUCAACUCUAUCUCCAGGGAAACCCCUGGCUAACUCAACAGCUCGCAGUCAAG”: the binding signal worked out at 0.366 ± 0.263 log2 fold change.

Consider “GGUCACGUCUCAAUCAACUCUAUCCCCAGGGAAAACCCUGGCUAUCUCAACAGCUCGCAGUCAAG”, for which the binding signal is 0.336 ± 0.26 log2 fold change.

On to “GGUCACGUCUCAAUCAACUCAUCCUCCAGGGAAAACCCUGGCAUAUUCAACAGCUCGCAGUCAAG”, for which the binding signal was 0.384 ± 0.243 log2 fold change.

Regarding “GGUCACGUCUCAAUCAACUCAUUUUCCAGGGAAAUCCCUGGCAUAUUCAACAGCUCGCAGUCAAG”, the binding signal was 0.33 ± 0.202 log2 fold change.

As for “GGUCACGUCUCAAUCAACUCAUCUCCCAGGGAAAACCCUGGCUAUCUCAACAGCUCGCAGUCAAG”, the binding signal is 0.3 ± 0.284 log2 fold change.

Turning to “GGUCACGUCUCAAUCAACUCUAUCUCCAGGGAAAACCCUGGCUAACUCAACAGCUCGCAGUCAAG”, the binding signal was determined as 0.369 ± 0.3 log2 fold change.

Consider “GGUCACGUCUCAAUCAACUCUUAAGAGGGGGGGAAAACCCCUUUGCCCUCACACUCAACAGCUCGCAGUCAAG”, for which the binding signal is 0.323 ± 0.393 log2 fold change.

For the sequence “GGUCACGUCUCAAUCAACUCUCUAGAGGGGGGGAAAACCCCUUUGCCCUCACUAUCAACAGCUCGCAGUCAAG”, the binding signal was 0.386 ± 0.408 log2 fold change.

Take “GGUCACGUCUCAAUCAACUCUCUAGAGGGGGGGAAAACCCCUUUGCCCUCACACUCAACAGCUCGCAGUCAAG”: the binding signal came to 0.353 ± 0.4 log2 fold change.

For “GGUCACGUCUCAAUCAACUCAAAAGAGGGGGGGAAAACCCCUUUACCCUCAUAUUCAACAGCUCGCAGUCAAG”, the binding signal was 0.449 ± 0.451 log2 fold change.

For the sequence “GGUCACGUCUCAAUCAACUCCAAAGAGGGGGGGAAAACCCCUUUACCCUCAUCUUCAACAGCUCGCAGUCAAG”, the binding signal came to 0.443 ± 0.434 log2 fold change.

On to “GGUCACGUCUCAAUCAACUCAAAAGAGGGGGGGAAAACCCCUUUACCCUCAUCUUCAACAGCUCGCAGUCAAG”, for which the binding signal stood at 0.535 ± 0.407 log2 fold change.

As to “GGUCACGUCUCAAUCAACUCAAUCCCCAGGGAAAUCCCUGGCAUUCUCAACAGCUCGCAGUCAAG”, the binding signal was determined as 0.318 ± 0.264 log2 fold change.

For “GGUCACGUCUCAAUCAACUCAUCUCCCAGGGAAAUCCCUGGCUUAUUCAACAGCUCGCAGUCAAG”, the binding signal was 0.417 ± 0.302 log2 fold change.

As for “GGUCACGUCUCAAUCAACUCUAUUUCCAGGGAAAUCCCUGGCUAACUCAACAGCUCGCAGUCAAG”, the binding signal stood at 0.335 ± 0.258 log2 fold change.

As to “GGUCACGUCUCAAUCAACUCUAUUUCCAGGGAAAUCCCUGGCUUAUUCAACAGCUCGCAGUCAAG”, the binding signal is 0.488 ± 0.245 log2 fold change.

“GGUCACGUCUCAAUCAACUCAUUCCCCAGGGAAAUCCCUGGCUUAUUCAACAGCUCGCAGUCAAG”: the binding signal was 0.349 ± 0.307 log2 fold change.

With “GGUCACGUCUCAAUCAACUCCCAAAGGUUUUUUUUAGAGCCACCCAUCAACAGCUCGCAGUCAAG”, the binding signal was 0.324 ± 0.158 log2 fold change.

For “GGUCACGUCUCAAUCAACUCCCAAAGGUUUUUUUUAGAACCACCCAUCAACAGCUCGCAGUCAAG”, the binding signal is 0.338 ± 0.169 log2 fold change.

As to “GGUCACGUCUCAAUCAACUCCCAAAGGUUUUUUUAAGAGCCACCCAUCAACAGCUCGCAGUCAAG”, the binding signal came to 0.54 ± 0.157 log2 fold change.

In the case of “GGUCACGUCUCAAUCAACUCCCAAAGGCUUUUCUUAGAGCCACCCAUCAACAGCUCGCAGUCAAG”, the binding signal stood at 0.496 ± 0.164 log2 fold change.

On to “GGUCACGUCUCAAUCAACUCCCAAAGGUUUUUCUCAGAACCACCCAUCAACAGCUCGCAGUCAAG”, for which the binding signal came out at 0.402 ± 0.178 log2 fold change.

On to “GGUCACGUCUCAAUCAACUCAUUCCCAGGAGUUUACUCCUGCUAACUCAACAGCUCGCAGUCAAG”, for which the binding signal came out at 0.364 ± 0.234 log2 fold change.

Regarding “GGUCACGUCUCAAUCAACUCAAUCCCAGGAGUUUCCUCCUGCUAACUCAACAGCUCGCAGUCAAG”, the binding signal was found to be 0.303 ± 0.231 log2 fold change.

For “GGUCACGUCUCAAUCAACUCAUCCUCAGGAGUUUCCUCCUGUUAAGUCAACAGCUCGCAGUCAAG”, the binding signal was found to be 0.328 ± 0.204 log2 fold change.

With “GGUCACGUCUCAAUCAACUCAUCCCCAGGAGUUUACUCCUGUUUAGUCAACAGCUCGCAGUCAAG”, the binding signal stood at 0.458 ± 0.228 log2 fold change.

As for “GGUCACGUCUCAAUCAACUCUAGUCCAGGAGUUUUCUCCUGUUAAUUCAACAGCUCGCAGUCAAG”, the binding signal is 0.331 ± 0.217 log2 fold change.

As to “GGUCACGUCUCAAUCAACUCAUCGUCAGGAGUUUACUCCUGCUAACUCAACAGCUCGCAGUCAAG”, the binding signal stood at 0.304 ± 0.246 log2 fold change.

For the sequence “GGUCACGUCUCAAUCAACUCUUUCCCAGGAGUUUUCUCCUGUUAUGUCAACAGCUCGCAGUCAAG”, the binding signal worked out at 0.376 ± 0.182 log2 fold change.

Take “GGUCACGUCUCAAUCAACUCUAUCCCAGGAGUUUACUCCUGUUUUCUCAACAGCUCGCAGUCAAG”: the binding signal came to 0.399 ± 0.223 log2 fold change.

The values above are taken from PMC5892938, “SARNAclust: Semi-automatic detection of RNA protein binding motifs from immunoprecipitation data”.
